Source: PubChem
The list is not random: actives were taken first. Their share in the collection is about 1%.
SSB-PriA inh = blocks PriA binding to SSB C-terminal tail. AlphaScreen SSBct-PriA binding, biotinylated peptide. inhibition, % at 33 µM. 430,000 tested, 0.6% active; in the data active = inhibition mostly above about 37%, no sharp cut-off; inactive = mostly below about 20%;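 note: plate controls were negative control peptide for no effect and reference peptide for full effect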
Sa RN4220 lethal = kills Staphylococcus aureus RN4220; S. aureus RN4220 growth, OD600, 16 h; inhibition, % (concentration not given with the values); 330,000 tested, 0.33% active; in the data active = inhibition above about 85%;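 note: plate controls were untreated cells for no effect and reference antibiotic for full effect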
Sa ugtP lethal = growth inhibition of S. aureus ugtP deletion strain; S. aureus RN4220 ugtP deletion, OD600 growth, 16 h; growth inhibition, % (concentration not given with the values); 330,000 tested, 0.54% active; AID 1259309; in the data active = growth inhibition above about 68%;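 note: plate controls were untreated wells for no effect and antibiotic for full effect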
* hit, by the source's call; . = not tested or not shown; ! = a repeat was not active.

SMILES	SSB-PriA inh	Sa RN4220 lethal	Sa ugtP lethal
O=C1CCc2cc(S(=O)(=O)NCC3(c4cccs4)CCOCC3)cc3c2N1CC3	-3.0	.	.
NC(=O)c1cc[n+](CC2=C(C(=O)O)N3C(=O)[C@@H](NC(=O)C(c4ccccc4)S(=O)(=O)[O-])[C@H]3SC2)cc1 (stereo partly drawn)	-13.3	.	.
Cc1ccccc1NC(=S)NN=C1CC(C)(C)Oc2ccc(O)cc21	47.3*	6.3	9.8
COC(=O)NN=Cc1ccc([N+](=O)[O-])s1	6.8	19.7	14.0
CC1CN(c2ccc([N+](=O)[O-])c(N3CCCCC3)c2)CCN1 (stereo not drawn)	1.7	4.3	3.2
CN1C(=O)C(C)(C)COc2ccc(NC(=O)c3c(F)cccc3Cl)cc21	6.0	.	.
COCCNC(=O)CSc1nnc(C)c2cnn(-c3ccc(C)c(C)c3)c12	-3.0	.	.
CC1CC(C)CN(CCCNC(=O)c2ccc3nc(N4CCCCC4)sc3c2)C1 (stereo not drawn)	-6.7	-1.1	3.1
Cc1ccc(NC(=O)c2cc([N+](=O)[O-])ccc2N2CCCC2)cc1	27.9	4.7	0.0
O=C(Nc1ccccc1Cl)N1CCN(c2ccc(Nc3ccccn3)nn2)CC1	-5.0	.	.
CCN(CC)CCN(C(=O)c1ccc2c(c1)CCCC2)c1nc2ccc(C)cc2s1	14.0	-9.3	1.4
CN(C)CCCNc1cc(O)c2ncccc2c1	47.9*	6.7	4.0
COc1cc(C=NNC(=O)c2cc(-c3cccn3C)n[nH]2)cc(OC)c1OC	25.3	51.2	90.0*
O=C(COc1ccc(Cl)cc1Cl)N1CCN(Cc2nc(-c3ccco3)cs2)CC1	35.0*!	.	.
N=C1SC(c2ccccc2)C(=O)N1c1ncc(Cc2ccccc2Cl)s1 (stereo not drawn)	-4.6	81.0	89.9*
COC(=O)C1c2ccsc2CCN1C(=O)c1cnn(-c2ccccc2)n1 (stereo not drawn)	7.0	.	.
CCCCCCC(=O)N1CCN(c2cc3c(cc2F)c(=O)c(C(=O)O)cn3CC)CC1	-19.6	.	.
Cc1cccc(NN=C(C(N)=O)C2=NC(C)(C)Cc3ccccc32)c1	56.9*	-2.6	24.3
CN1NC(C(=O)Nc2nc(-c3ccccn3)cs2)=CCC1=O	123.5*	.	.
Cc1noc(-c2ccc(N3CCC[C@H](C(=O)NCCCn4cccn4)C3)nc2)n1	-13.0	.	.
O=C(Nc1nnc(C23CC4CC(CC(C4)C2)C3)s1)c1ccccc1I	-4.0	.	.
CC(=O)c1ccc(NC(=S)Nc2ccc(N3CCOCC3)cc2)cc1	2.6	9.3	-61.6
CN(C)CCCN(C(=O)Cc1ccccc1)c1nc2cc3c(cc2s1)OCO3	-7.0	.	.
O=C(CSc1n[nH]c(-c2ccccn2)n1)Nc1cccc(Cl)c1Cl	37.8	.	.
CCCN1CCCc2cc(CCNS(=O)(=O)CC)ccc21	46.0*	.	.
SMILES	SSB-PriA inh	Sa RN4220 lethal	Sa ugtP lethal
CC(=O)c1ccc(C(=O)Nc2nnc(-c3ccc(Cl)cc3)o2)cc1	-14.6	98.2*	99.3*
Cc1cc(C)c2nc(N(Cc3ccccn3)C(=O)c3ccc4ccccc4c3)sc2c1	-14.0	.	.
CC(C)C1Cc2c(sc3ncnc(NN)c23)CO1 (stereo not drawn)	45.6*	0.8	12.6
O=C(CNC(=O)c1ccccc1)Nc1cnc(N2CCCC2)nc1	-15.0	.	.
Fc1ccc(-[n+]2nc(Nc3ccccc3)sc2-c2c(Cl)cccc2Cl)cc1	45.5*	.	.
COc1cc2ccccc2cc1C(=O)N(CCN(C)C)c1nc2c(F)cc(F)cc2s1	10.0	-10.6	-4.9
O=C(O)CSc1cccc2cccnc12	65.0*!	0.8	-3.5
O=C(Nc1ccc(N2CCCCC2)cc1)c1ccc([N+](=O)[O-])o1	-0.7	-0.2	43.6
OCc1c[nH]c(=S)n1Cc1ccc(Cl)cc1	-14.0	.	.
COc1ccc(N2CCN(C(=O)c3ccc(COc4ccc([N+](=O)[O-])cc4)o3)CC2)cc1	40.1*	1.1	0.1
Cc1ccc(NC(=O)Nc2cccc([N+](=O)[O-])c2)cc1F	-11.4	54.5	47.6
CS(=O)(=O)N1CCCCC1C(=O)N(Cc1ccccc1)Cc1ccccc1 (stereo not drawn)	-9.0	.	.
Cc1cc2cc(CNC(=O)NC3CCCCC3)ccc2n1C	44.9*!	1.0	8.2
COc1cc([C@H]2C(C(=O)OCc3ccccc3)=C(C)Nc3ncnn32)ccc1OCc1ccccc1	-13.0	.	.
CC(=O)c1ccc(N2CCN(C(=O)c3cccc(Oc4ccccc4)c3)CC2)cc1	-4.3	-7.1	86.6*
Cc1cc(C)cc(NC(=O)CCS(=O)(=O)c2ccc(F)cc2)c1	3.0	.	.
Cc1ccccc1-c1noc(Cn2ccn3nc(-c4ccc(F)cc4)cc3c2=O)n1	-16.0	.	.
Cc1nc(-c2ccc(F)cc2)sc1-c1ccc(SCC(=O)c2ccc(Cl)cc2)nn1	-5.0	.	.
Cc1ccc(C(C)C)c(OCC(=O)c2c(O)c3ccccc3oc2=O)c1	-21.5	86.0*	86.0*
CCCCn1c(O)c(C(=O)/C=C/c2ccc3c(c2)OCO3)c(=O)[nH]c1=O	-7.7	.	.
CCCC(=O)NCC(=O)N1CCN(c2cc(N3CCOCC3)cnn2)CC1	-5.0	.	.
Cc1onc(-c2ccccc2Cl)c1C(=O)NCCn1ncc2c(=O)n(Cc3cccc([N+](=O)[O-])c3)cnc21	-7.0	.	.
Cc1ccc(C(NC(=O)C(C)C)c2cc([N+](=O)[O-])c3cccnc3c2O)cc1 (stereo not drawn)	20.6	91.6*	95.1*
O=C(NCCCO)C(=O)Nc1ccc2c(c1)N(S(=O)(=O)c1cccs1)CCC2	4.4	3.1	1.2
COc1ccc(NC(=S)Nc2ccc(N)c([N+](=O)[O-])c2)cc1	38.9*	4.4	4.5
SMILES	SSB-PriA inh	Sa RN4220 lethal	Sa ugtP lethal
O=C(CSc1ccc(-c2ccccn2)nn1)Nc1ccc(Cl)c(Cl)c1	27.7	.	.
CCNc1sc(C(=O)c2cccs2)c(N)c1C#N	-12.8	5.8	0.2
Cc1ccc(S(=O)(=O)N(C)S(=O)(=O)c2ccc(C)cc2)cc1	-6.5	2.8	7.7
O=C(Nc1nc(-c2ccccn2)cs1)c1cc2ccccc2o1	19.7	27.8	4.1
Cc1ccc(-n2ccnc2N2CCN(C(=O)c3c(F)cccc3F)CC2)cc1	78.1*	.	.
Nc1nc(NCc2ccco2)nc(N2CCCC2)c1[N+](=O)[O-]	-5.5	8.0	-9.0
CCCc1cc(Nc2ccc(NC(C)=O)cc2)n2c(nc3ccccc32)c1C#N	-5.0	.	.
CCCCn1c(NS(=O)(=O)c2ccc(Cl)cc2)c(S(=O)(=O)c2ccccc2)c2nc3ccccc3nc21	51.0	.	.
COc1ccnc(CSC(N)=Nc2ccc(F)cc2)c1	45.7*	0.4	3.4
Cn1cnc(S(=O)(=O)N2CCC3(CC2)OC(=O)c2ccccc23)c1	0.0	.	.
Nc1c2c(nn1CC(=O)NCc1ccc(F)cc1)CSC2	-8.0	.	.
COc1cc2sc(-c3ccccc3OC)c(-c3ccc(OCCN4CCCCC4)cc3)c2cc1OC	46.5*	.	.
Cc1nc(OCC(=O)Nc2nc(-c3ccccc3)cs2)cc(-n2cccn2)n1	-5.0	.	.
C(#Cc1ccccc1)C[N+]1(CC#Cc2cccc3ccccc23)CCCC1	7.9	88.0	98.5*
